TRb SRC2 PPI = disrupts binding of human TR beta to SRC2 | P10828 | TRbeta-SRC2 peptide binding, fluorescence polarization; receptor liganded with 1 µM T3 | Potency, µM (titrated, usually from 106 µM), without a hit: at the highest dose activity change, negative = inhibition, hits mostly inhibitors | hit rate 0.065% among 280,000 | AID 1469; active = well fitted inhibition curve with a large enough effect; inconclusive = small, poorly fitted or top-dose-only effect, or effect the other way;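 note: potency is the fitted concentration of half-maximal effect; plate controls were bound peptide for no effect and peptide without receptor for full effect; nearly all actives have a fitted effect of over 50% in size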
Target sequence (P10828 whole entry, looked up): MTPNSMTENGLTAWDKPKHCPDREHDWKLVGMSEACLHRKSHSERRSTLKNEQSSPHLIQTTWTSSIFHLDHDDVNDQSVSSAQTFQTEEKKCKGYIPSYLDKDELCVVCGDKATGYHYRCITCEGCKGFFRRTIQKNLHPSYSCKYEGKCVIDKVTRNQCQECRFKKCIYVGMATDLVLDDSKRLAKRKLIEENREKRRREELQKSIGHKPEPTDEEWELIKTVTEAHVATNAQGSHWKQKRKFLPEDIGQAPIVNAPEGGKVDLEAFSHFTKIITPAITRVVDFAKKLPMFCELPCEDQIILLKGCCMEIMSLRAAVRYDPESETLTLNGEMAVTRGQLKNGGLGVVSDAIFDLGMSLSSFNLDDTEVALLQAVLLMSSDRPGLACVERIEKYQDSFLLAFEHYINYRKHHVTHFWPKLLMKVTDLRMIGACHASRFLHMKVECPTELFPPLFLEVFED
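Fluorescence polarization of 20 nM Texas Red SRC2 peptide (20-aa NR interaction domain) bound to 0.6 uM human TRb ligand-binding domain, with 1 uM T3, after 5 hr at ambient temperature; inhibition seen as decreased polarization.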
Menin MLL FP FL = inhibitors of human menin-MLL interaction, wild-type MLL peptide. Fluorescence polarization, fluorescein-MLL peptide displacement from menin. FP activity change, % at 61.4 µM. 290,000 tested, under 10 active. AID 1766; active = well fitted curve in the direction sought with a large enough effect in the polarisation, not every such curve was filed as active; inconclusive = small, poorly fitted or top-dose-only effect, or effect the other way, or a change in a side signal; inactive = no such curve, though single readings can be large or run the other way; the % refers to the polarisation; note: % of control where 0% means no effect
CXXC DNA block = inhibitors of human MLL CXXC domain-DNA interaction. AID 2662. Q03164. hit rate 0.037% among 290,000. MLL-CXXC / FITC-HOXA9 DNA fluorescence polarization. Potency, µM (series often up to 115 µM), without a hit: top-dose activity change, negative = inhibition, hits mostly inhibitors; active = well fitted inhibition curve with a large enough effect in the polarisation, with a control signal flat, not every such curve was filed as active; inconclusive = small, poorly fitted or top-dose-only effect, or effect the other way, or a change in a side signal; inactive = no such curve, though single readings can be large or run the other way; the % refers to the polarisation; note: potency is the fitted concentration of half-maximal effect
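Fluorescence polarization: 7 uM MLL-CXXC (stock) preincubated 5 min with compounds, then 50 nM fluorescein-HOX-A9 DNA (stock) added; 30 min ambient. Buffer 50 mM Tris-HCl pH 7.5, 50 mM NaCl, 1 mM DTT, 0.05% BSA.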
TexasRed fluor = counter-screen for TRb-SRC2 inhibitors: fluorescence interference; TRb/SRC2 Texas Red total fluorescence interference; Potency, µM (series often up to 106 µM), for inactives: at the highest dose fluorescence change, negative = quenching; hit rate 0.29% among 280,000; active = well fitted curve in either direction with a large enough effect; inconclusive = small, poorly fitted or top-dose-only effect; note: potency is the fitted concentration of half-maximal effect; % is set by controls: 0 for no effect and ±100 for the full control effect
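Human TRb ligand-binding domain at 0.6 uM with 20 nM Texas Red SRC2 peptide in Tris buffer containing 1 uM T3 and 5% DMSO, incubated with compound 5 h at ambient temperature. Total fluorescence (555/632 nm) calculated as parallel + 2 × perpendicular.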
Menin-MLL TR inh = displaces Texas Red mutant MLL peptide from human menin. Potency, µM (highest dose often 61.6 µM), for inactives: top-dose FP activity change, negative = inhibition, actives largely listed as inhibitors. hit rate 0.23% among 270,000. Menin + Texas Red MLL mutant peptide, fluorescence polarization; active = well fitted inhibition curve with a large enough effect in the polarisation, with a control signal flat, not every such curve was filed as active; inconclusive = small, poorly fitted or top-dose-only effect, or effect the other way, or a change in a side signal; inactive = no such curve, though single readings can be large or run the other way; the % refers to the polarisation; note: potency is the fitted concentration of half-maximal effect; % of control where 0% means no effect
* marks the source's active call; other numbers are inactive results; ? = inconclusive; / = no result given; [ ] = remark or other dose. In the library only some 0.36% were active in any assay of this set; here they are far more common.

SMILES	TRb SRC2 PPI	Menin MLL FP FL	CXXC DNA block	TexasRed fluor	Menin-MLL TR inh
COc1ccc(OC)c(NC(=O)CN2C(=O)c3ccccc3Sc3ccc(C(=O)N4CCCC4)cc32)c1	-20%	/	/	794µM*[quencher]	/
COc1cc(CN(C(=O)c2ccc(OC(C)C)cc2)C2CCS(=O)(=O)C2)cc(OC)c1OC (configuration not stated)	-8%	/	/	1259µM*[quencher]	/
CS(C)=O	-1%[1.3e+05 µM]	/	/	2%[1.3e+05 µM]	/
O=C(O)c1cccc(NC(=O)c2cccc(S(=O)(=O)Nc3cccc(C(=O)O)c3)c2)c1	-7%	/	/	-5%	/
C=C(C)C(=O)OCCCCCCCCCCCC	-2%[201 µM]	/	/	-2%[201 µM]	/
Cc1ccccc1C(=O)n1nc(-c2cccnc2)nc1NCc1ccccc1	-4%	/	/	4%	/
CCn1cc2nc(SCc3cc(C)ccc3C)n(Cc3ccc(OC)cc3)c(=O)c2n1	12%	/	/	-2%	/
C/C(=C\C(=O)c1cccnc1)Nc1ccc(O)cc1	14µM*	6	-5%	21%	-17%
O=C(CCNC(=O)c1ccccc1)OCC(=O)c1cccc(Cl)c1	-3%	3	4%	1%	1%
Cc1cc2ccccc2n1CCNC(=O)c1ccc(S(=O)(=O)N2CCCCC2)cc1	-24%	3	-3%	45µM*[fluorescent]	11%
COc1ccccc1NC(=O)c1sc2ncn(Cc3cccc4ccccc34)c(=O)c2c1C	?	-3	-6%	0.89µM*[quencher]	1%
CCOc1ccc(NC(=O)c2c(NCc3cccs3)sc3c2CCC(C)C3)cc1 (configuration not stated)	-21%	/	/	355µM*[quencher]	/
CCOc1ccccc1CNC(=O)CCCn1c(=O)c2cccn2c2cccnc21	-4%	/	/	-1%	/
CCCCCCCCS(=O)C1CS(=O)(=O)CC1O (configuration not stated)	5µM*	1	-2%	10µM*[fluorescent]	/
Cc1csc(NC(=O)CSc2nnc(NC(=O)COc3ccccc3)s2)n1	0%[53 µM]	3	8%	-1%[53 µM]	40µM*
COc1ccc(OC/C(O)=C(\C#N)c2nc3ccccc3[nH]2)cc1	-14%	2	18%	1%	14%
Oc1ccc(NCc2cccc(OCc3ccccc3)c2)cc1	32µM*	-1	2%	-9%	?
O=[N+]([O-])c1cccc(NC(=S)NCCc2ccccc2)c1	-19%[53 µM]	-5	-2%	316µM*[quencher]	5%
COc1cc2nc(SCC(=O)Nc3c(C)cc(C)cc3C)n3nc(CCn4c(C)nc5ccccc54)nc3c2cc1OC	0%	/	/	-1%	/
Cc1ccc(CNC(=O)c2cc(=O)c3cc(C)cc(C)c3o2)cc1	-14%	/	/	4µM*[quencher]	/
O=c1n(CCO)c(=O)n(CCO)c(=O)n1CCO	0%[201 µM]	/	/	-4%[201 µM]	/
CCOc1ccccc1C(=O)Nc1c(NC)c2ccccc2oc1=O	-5%	/	/	0%	/
Cn1cc(S(=O)(=O)N2CCCC2)cc1C(=O)Nc1ccc(C(F)(F)F)cc1	-10%	/	/	45µM*[quencher]	/
CCCOc1ccc(N2C(=O)CC(N(CCc3ccc(OC)c(OC)c3)C(=S)Nc3ccccc3)C2=O)cc1 (configuration not stated)	?	10	0%	0.5µM*[quencher]	-6%
CO/N=C1\C[C@]2(C[C@@H]3C[C@@H](C/C=C(\C)C[C@@H](C)/C=C/C=C4\CO[C@@H]5[C@H](O)C(C)=C[C@@H](C(=O)O3)[C@]45O)O2)O[C@H](/C(C)=C/C(C)C)[C@H]1C	7%[201 µM]	/	/	0%[201 µM]	/
SMILES	TRb SRC2 PPI	Menin MLL FP FL	CXXC DNA block	TexasRed fluor	Menin-MLL TR inh
O=[N+]([O-])c1ccc(COc2cccc(CNc3ccc(F)cc3)c2)cc1	-1%	32	11%	1%	?
CCN1CCN(CCCNC(=O)Cn2nc(C)n3c(cc4c(OC)cccc43)c2=O)CC1	5%	/	/	2%	/
Cc1ccc(NC(=O)c2cnccn2)cc1S(=O)(=O)N(C)C	4%	-6	0%	-2%	-2%
CN(C)C(=O)CCSC(SCCC(=O)O)c1cccc(/C=C/c2ccc3ccc(Cl)cc3n2)c1 (configuration not stated)	8%	0	-4%	-5%	40%
COC(=O)c1cc(NC(=O)c2ccccc2)c(=O)oc1/C=C/Nc1ccc(Oc2ccccc2)cc1	-25%	?	?	28%	10µM*
COc1ccc(CNC(=O)c2cc(-c3cccs3)on2)cc1	4%	7	3%	-1%	?
Cc1ccccc1OCc1ccc(-c2nc(C#N)c(N3CCN(c4ccccc4)CC3)o2)o1	-14%	/	/	4µM*[quencher]	/
COCCNC(=O)Cn1c(-c2cccs2)cc2cc(Cl)ccc21	-20%	/	/	126µM*[quencher]	/
Cc1ccn2c(Nc3ccc4c(c3)OCO4)c(-c3ccccn3)nc2c1	3%	?	?	3%	35µM*
Nn1cnc2c([nH]c3ccccc32)c1=O	-20%[53 µM]	4	-3%	1122µM*[quencher]	-9%
FC(F)(F)c1ccc(Cl)c(Cl)c1	5%[201 µM]	/	/	3%[201 µM]	/
Cc1cc2ccccc2n1CCNC(=O)C(C)Oc1ccccc1 (configuration not stated)	50µM*	?	-14%	?	?
COc1cccc([C@@H]2Oc3ccc(OC)cc3C(=O)[C@H]2OC(=O)NC2CCCC2)c1	-1%	-1	/	0%	-5%
CCn1cc2nc(SCc3cccc(OC)c3)n(Cc3ccc(Cl)cc3)c(=O)c2n1	-19%[53 µM]	/	/	0.032µM*[quencher]	/
COC(=O)CC1Oc2ccc(Cl)cc2-n2cc(-c3ccccc3)nc21 (configuration not stated)	-3%	/	/	0%	/
Cc1ccccc1OCc1ccc(-c2nc(C#N)c(N3CCN(C)CC3)o2)o1	1%	/	/	8%	/
CC(=O)Nc1ccc(NC(=O)/C=C/c2cccc(C(F)(F)F)c2)cc1	?	7	4%	3.2µM*[quencher]	-19%
O=C1CCCC=C1[C@@H](O)CCOC(c1ccccc1)(c1ccccc1)c1ccccc1	-7%	-2	/	0%	-17%
CCCCCCC(O)CCCCCCCCCCC(=O)O (configuration not stated)	4%[201 µM]	/	/	-1%[201 µM]	/
CCCCCCCCCC[N+](C)(C)Cc1ccccc1	4%[201 µM]	/	/	-1%[201 µM]	/
COc1ccc(NC(=O)c2c(C)oc3ccc(O)c(CN4CCCCCC4)c23)cc1Cl	-8%	/	/	794µM*[quencher]	/
Cc1ccc2c(c1)C=CC(C)(C)S2=O (configuration not stated)	-5%	0	9%	-1%	-4%
O=C(CSc1nnc2c3ccccc3c3ccccc3c2n1)Nc1ccccc1	?	2	5%	20%	13µM*
